Screening data: PubChem BioAssay, several laboratories
In the library only some 5.1% were active in any assay of this set; here they are far more common.
TMEM16A inh = inhibitors of mouse TMEM16A calcium-activated chloride channel; Q8BHY3; HEK293 TMEM16A/YFP iodide influx fluorescence, ionomycin; normalized B-score (activity score, 25-100; higher = stronger inhibition) at 10 µM; 310,000 compounds, 1.2% hits; AID 588511;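 active = ratio plate-corrected score three or more library SD toward inhibition, starting fluorescence score within five deviations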;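 note: score derived from kinetic fluorescence span divided by baseline fluorescence per well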
MPTP block = inhibitors of mitochondrial permeability transition pore. isolated mouse mitochondria, Ca2+ swelling absorbance, 30 min. inhibition, % at 10 µM. 360,000 compounds, 1.4% hits;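 active = inhibition of 50% or more, scaled per plate between neutral and stimulator controls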;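 note: 0% = DMSO wells given calcium and 100% = 1 mM EGTA wells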
CRFR2-BP ag = agonists of human CRF-binding protein/CRF-R2 receptor complex; HEK293 CRF-R2/CRF-BP, calcium dye fluorescence (FLIPR); percent of saturating CRF peptide response; activation, % at 13.2 µM; 350,000 compounds, 0.46% hits; AID 588473;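 active = activation of at least 50%, plus an integration ratio under a set limit after plate pattern correction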;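 note: plate controls were neutral control wells without compound for no effect and CRF at EC100 for full effect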
TMEM16A act = activators or potentiators of mouse TMEM16A chloride channel | HEK293 TMEM16A/YFP-H148Q/I152L, iodide quench fluorescence; hits give low values | AID 623877 | 340,000 compounds, 0.3% hits | B-score at 10 µM | Q8BHY3;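 active = fluorescence-ratio B-score plate-corrected deviation score at least 3 library SD below zero, with starting fluorescence score within 5 deviations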;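 note: channel opened by trigger with iodide after compound preincubation; score built on the fluorescence ratio of max minus min over baseline; more negative score means more quench and so TMEM16A activation or potentiation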
NR3A LBD binder = modulators (binders) of human NR3A ligand-binding domain | AID 1259313 | NR3A LBD differential scanning fluorimetry, Tm shift; 0% = protein alone, 100% = glycine-bound protein | Tm shift relative to glycine control, % at 25 µM | 340,000 compounds, 2.5% hits;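 active = melting temperature shift of at least 10% of the positive control shift, at one fixed dose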
CRFBP-R2 block = antagonists of CRF-binding protein/CRF-R2 receptor complex | HEK293 CRF-R2/CRF-BP, CRF-induced calcium fluorescence | inhibition, % at 11.8 µM | 350,000 compounds, 0.59% hits | AID 588475;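 active = inhibition of the ligand-induced calcium signal above about 50% at the single tested concentration, limit read from the data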
TMEM16A reconf = TMEM16A (mouse) chloride channel inhibition, re-confirmation | shares compounds with TMEM16A inh | HEK293 TMEM16A/YFP-H148Q, iodide quench fluorescence; ionomycin added to raise cell calcium | inhibition, % at 10 µM | 2,300 compounds, 39% hits | AID 652189;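 active = mean duplicate percent inhibition, scaled so buffer wells are 0 and the reference blocker 100, over three buffer SD above buffer mean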
HEK293 Ca mobil = alters calcium mobilization in TMEM16A HEK293 cells, counter-screen; shares compounds with TMEM16A inh; TMEM16A/YFP HEK293, Fluo4 calcium mobilization; calcium response (% of ionomycin), % at 10 µM; 2,300 compounds, 2% hits;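 active = duplicate-averaged calcium signal over 20% of the ionomycin maximum, relative to buffer baseline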;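 note: each well's signal is peak minus trough fluorescence divided by its pre-addition baseline; 0% = buffer wells and 100% = ionomycin wells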
Parental YFP cnt = acts in parental YFP-HEK293 cells lacking TMEM16A, counter-screen. AID 652233. YFP ratio F(max-min)/F0 at 10 µM. iodide YFP quench, ionomycin. 2,300 tested, under 10 active. shares compounds with TMEM16A inh;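 active = yellow fluorescent protein signal ratio exceeding the buffer control mean by over 5 SD of those controls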;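 note: ratio is mean of duplicate wells from kinetic YFP trace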
ClC-1 rat inh = rat ClC-1 inhibition, TMEM16A specificity screen | 2,300 tested, under 10 active | shares compounds with TMEM16A inh | ratio percent, % at 10 µM | AID 652236 | CHO ClC-1-YFP, iodide influx fluorescence quench; iodide control reads 0, buffer control 100;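 active = duplicate-mean ratio percent above the mean of iodide-only control wells, which defines zero, plus 5 of their SD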;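 note: higher percent means stronger block of ClC-1 iodide influx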
Target sequence (P35524 whole entry, looked up): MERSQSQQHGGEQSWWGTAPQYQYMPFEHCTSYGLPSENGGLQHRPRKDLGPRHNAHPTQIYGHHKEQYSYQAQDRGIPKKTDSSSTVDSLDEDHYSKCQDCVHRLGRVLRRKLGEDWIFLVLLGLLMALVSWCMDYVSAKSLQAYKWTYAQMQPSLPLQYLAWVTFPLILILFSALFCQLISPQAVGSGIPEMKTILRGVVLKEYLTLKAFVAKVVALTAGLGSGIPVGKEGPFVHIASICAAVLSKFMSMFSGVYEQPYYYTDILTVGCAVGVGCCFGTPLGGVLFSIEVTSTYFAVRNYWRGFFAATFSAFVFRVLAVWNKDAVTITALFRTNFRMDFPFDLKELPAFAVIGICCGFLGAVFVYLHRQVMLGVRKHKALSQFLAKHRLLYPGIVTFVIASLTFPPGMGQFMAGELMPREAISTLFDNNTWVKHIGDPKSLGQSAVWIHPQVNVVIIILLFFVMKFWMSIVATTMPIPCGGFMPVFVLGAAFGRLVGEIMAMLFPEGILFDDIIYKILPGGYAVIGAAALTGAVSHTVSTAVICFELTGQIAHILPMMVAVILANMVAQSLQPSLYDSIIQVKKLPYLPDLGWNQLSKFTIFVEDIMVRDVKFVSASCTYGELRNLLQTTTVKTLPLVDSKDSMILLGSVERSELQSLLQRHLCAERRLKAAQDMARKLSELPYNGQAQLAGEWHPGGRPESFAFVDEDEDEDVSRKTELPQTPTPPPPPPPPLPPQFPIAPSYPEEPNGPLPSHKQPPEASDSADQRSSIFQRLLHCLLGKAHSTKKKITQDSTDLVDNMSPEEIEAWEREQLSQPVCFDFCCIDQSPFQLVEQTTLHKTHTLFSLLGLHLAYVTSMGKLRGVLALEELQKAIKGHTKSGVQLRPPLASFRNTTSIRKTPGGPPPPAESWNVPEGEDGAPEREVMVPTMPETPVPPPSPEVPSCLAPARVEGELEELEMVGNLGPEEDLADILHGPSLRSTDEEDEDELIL
Starred values were filed as active, the others as inactive; i = inactive; / = not tested or not shown.

SMILES	TMEM16A inh	MPTP block	CRFR2-BP ag	TMEM16A act	NR3A LBD binder	CRFBP-R2 block	TMEM16A reconf	HEK293 Ca mobil	Parental YFP cnt	ClC-1 rat inh
Cc1cn([C@H]2C[C@H](O)[C@@H](/C=C/C(=O)NCCc3ccc(S(N)(=O)=O)cc3)O2)c(=O)[nH]c1=O	/	0.3	/	/	/	/	/	/	/	/
FC(F)(F)c1cccc(-c2nc3nc(Cl)c(Cl)nc3[nH]2)c1	25*	9.3	81.0*	i	9.2	38.0	31.0%*	i	-0.988	-19.0
CC1(C(=O)NS(=O)(=O)c2ccc(C#N)cc2)CCN1C(=O)Cc1cccc2ccccc12 (configuration not stated)	/	1.1	/	/	/	/	/	/	/	/
Cc1ccc(C)c(CSc2nnc([C@@H](N)C(C)C)o2)c1	100*	-1.5	2.1	i	-1.3	-8.7	i	i	-1.11	-1.5
CC(C)NC(=O)N(C)C[C@H]1Oc2ccc(NC(=O)Nc3ccc(C(F)(F)F)cc3)cc2C(=O)N([C@H](C)CO)C[C@@H]1C	/	-2.2	0.0	i	-6.7	-6.9	/	/	/	/
Cc1ccc(C(=O)N2CCCC(C(=O)c3ccc(Oc4ccccc4)cc3)C2)cn1 (configuration not stated)	100*	6.3	0.1	i	-1.3	15.9	29.0%*	i	-0.89	-10.5
CCOc1ccc(/C=N/NC(=O)Cc2ccccc2)cc1CN1CC2CC(C1)c1cccc(=O)n1C2 (configuration not stated)	/	-0.3	-3.4	i	-4.3	-5.4	/	/	/	/
Cc1cccc(CN2C[C@]34CC[C@@H](C[C@@H]3S2(=O)=O)O4)c1	i	-0.1	-1.9	i	0.2	0.1	/	/	/	/
CC1Cc2ccccc2N1C(=S)Nc1ccc(S(N)(=O)=O)cc1 (configuration not stated)	100*	2.6	-0.6	i	0.8	2.2	i	i	-0.864	-21.0
CCOc1ncccc1C(=O)Nc1ccc(OC)c(S(=O)(=O)N2CCOCC2)c1	/	1.8	-0.6	i	0.3	2.4	/	/	/	/
CCCCSc1nsc(NC(C)=O)n1	i	1.0	0.0	i	2.6	24.1	/	/	/	/
CC12CC(c3ccccc3O1)N(C(=O)c1ccco1)C(=S)N2c1ccc(F)cc1 (configuration not stated)	i	-0.1	-0.2	i	1.6	-12.9	i	i	-1.23	3.5
Cc1cc(N/N=C/c2ccccc2O)nc(N2CCOCC2)n1	i	1.9	-1.3	i	-7.6	-11.5	/	/	/	/
Cc1cccc(N=C2NC(=O)/C(=C/C=C/c3ccco3)S2)c1	i	8.5	0.2	i	2.9	31.1	/	/	/	/
COc1cc(C2c3cc4c(cc3C(OC3OC5COC(c6cccs6)OC5C(O)C3O)C3COC(=O)C23)OCO4)cc(OC)c1O (configuration not stated)	25*	0.6	1.4	i	2.0	-0.8	i	i	-1.16	-9.5
CCOC(=O)c1ccc(NC(=O)C2CCCN(S(=O)(=O)c3ccc(F)cc3)C2)cc1 (configuration not stated)	25*	-4.0	1.4	i	-7.3	-45.3	17.5%*	i	-1.11	-4.5
CC(OC(=O)C1=COCCO1)C(=O)Nc1cccc(S(=O)(=O)N2CCOCC2)c1 (configuration not stated)	i	-0.3	0.8	i	-1.6	-7.1	/	/	/	/
Cc1ccc2nc3c(cc(C(=O)NC4CCS(=O)(=O)C4)n3Cc3ccccc3)c(=O)n2c1 (configuration not stated)	i	0.1	-0.9	i	-1.0	8.7	/	/	/	/
COc1ccccc1C(=O)C1CCCN(C(=O)Nc2ccccc2F)C1 (configuration not stated)	i	-2.2	0.3	i	-4.1	27.7	/	/	/	/
COc1ccc(Cn2nnnc2C(c2cccs2)N2CCCCCC2)cc1 (configuration not stated)	100*	3.8	10.1	i	6.7	0.2	i	i	-0.976	-9.0
